Consider one sequence from PMC7862700, “An all-to-all approach to the identification of sequence-specific readers for epigenetic DNA modifications on cytosine”.

Holding throughout (test): DAPPL (digital affinity profiling via proximity ligation, sequencing); 10 mM Tris-HCl pH 7.5, 50 mM NaCl, 1 mM DTT, 4% glycerol, room temperature, 30 min; GST-TFs on glutathione beads, 16-mer random dsDNA library, 0.1% formaldehyde crosslink after washing; high values mean tight binding
One assay has as its target T1, FEV (Homo sapiens, UniProt Q99581 1-238).
T1 sequence: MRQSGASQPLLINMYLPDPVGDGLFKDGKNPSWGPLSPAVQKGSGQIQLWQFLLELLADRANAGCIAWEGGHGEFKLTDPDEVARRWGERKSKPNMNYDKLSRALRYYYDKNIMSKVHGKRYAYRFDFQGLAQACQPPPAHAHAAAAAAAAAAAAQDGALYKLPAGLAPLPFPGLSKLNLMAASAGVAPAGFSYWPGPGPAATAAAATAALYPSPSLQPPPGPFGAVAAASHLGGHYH
The conditions noted are these: protein: recombinant; tags: N-terminal GST; dsDNA, one strand shown. An outline of the steps:
(§1)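 Human transcription factors carrying a GST fusion were produced in yeast, bound to glutathione beads, tagged with DNA barcodes and pooled together with a tag-only sample. Each pool was held with 200 nmole of a random double-stranded 16-mer DNA library in Tris/NaCl/DTT/glycerol buffer for 30 min at room temperature, then washed, crosslinked in 0.1% formaldehyde, proximity-ligated with BsaI/T4 ligase (1 h, 37 °C), PCR-amplified and sequenced on an Illumina NextSeq500. Binding signal is the read frequency of each hexamer for a given factor divided by its frequency in the tag-only sample.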

The next assay addresses ETV5 (Homo sapiens, UniProt P41161 1-510). The conditions noted are these: protein: recombinant; tags: N-terminal GST; dsDNA, one strand shown. An outline of the steps:
as §1

A further assay concerns the target HSF1 (Homo sapiens, UniProt Q00613 1-529). The conditions noted are these: protein: recombinant; tags: N-terminal GST; chain copies: 3; dsDNA, one strand shown. An outline of the steps:
as §1

For the next assay, the target named is T2, SPIC (Homo sapiens, UniProt Q8N5J4 1-248).
T2 sequence: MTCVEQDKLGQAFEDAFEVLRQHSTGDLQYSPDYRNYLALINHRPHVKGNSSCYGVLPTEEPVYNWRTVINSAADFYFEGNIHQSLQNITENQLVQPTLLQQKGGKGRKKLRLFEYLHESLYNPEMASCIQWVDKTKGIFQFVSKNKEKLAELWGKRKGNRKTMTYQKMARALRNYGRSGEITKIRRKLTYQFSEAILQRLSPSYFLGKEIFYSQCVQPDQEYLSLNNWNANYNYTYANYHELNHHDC
Particulars: protein: recombinant; tags: N-terminal GST; dsDNA, one strand shown. An outline of the steps: as §1

The next assay deals with ELF4 (Homo sapiens, UniProt Q99607 1-663). Particulars: protein: recombinant; tags: N-terminal GST; dsDNA, one strand shown. An outline of the steps: as §1
Sequence of ELF4 (Q99607 whole entry): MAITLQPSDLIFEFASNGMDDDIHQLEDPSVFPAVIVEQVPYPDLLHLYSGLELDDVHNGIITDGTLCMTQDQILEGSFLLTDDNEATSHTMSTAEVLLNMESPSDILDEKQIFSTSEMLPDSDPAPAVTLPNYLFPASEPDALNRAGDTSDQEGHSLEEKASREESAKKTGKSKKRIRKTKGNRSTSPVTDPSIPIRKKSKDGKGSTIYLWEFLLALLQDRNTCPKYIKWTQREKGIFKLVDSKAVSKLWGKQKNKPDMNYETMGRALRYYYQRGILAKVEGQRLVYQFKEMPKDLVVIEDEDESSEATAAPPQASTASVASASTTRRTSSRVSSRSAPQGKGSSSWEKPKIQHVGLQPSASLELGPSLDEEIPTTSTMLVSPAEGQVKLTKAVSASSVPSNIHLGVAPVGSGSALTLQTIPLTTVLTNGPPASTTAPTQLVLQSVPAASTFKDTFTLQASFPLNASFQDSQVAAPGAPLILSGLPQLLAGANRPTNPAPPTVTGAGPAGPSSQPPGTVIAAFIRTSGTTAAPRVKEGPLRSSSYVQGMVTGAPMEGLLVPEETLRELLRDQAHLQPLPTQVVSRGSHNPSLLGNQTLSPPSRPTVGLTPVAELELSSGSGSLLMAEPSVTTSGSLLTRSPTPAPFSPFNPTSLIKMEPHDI
In another assay the target is T3, ELK4 (Homo sapiens, UniProt P28324-2 1-405).
T3 sequence: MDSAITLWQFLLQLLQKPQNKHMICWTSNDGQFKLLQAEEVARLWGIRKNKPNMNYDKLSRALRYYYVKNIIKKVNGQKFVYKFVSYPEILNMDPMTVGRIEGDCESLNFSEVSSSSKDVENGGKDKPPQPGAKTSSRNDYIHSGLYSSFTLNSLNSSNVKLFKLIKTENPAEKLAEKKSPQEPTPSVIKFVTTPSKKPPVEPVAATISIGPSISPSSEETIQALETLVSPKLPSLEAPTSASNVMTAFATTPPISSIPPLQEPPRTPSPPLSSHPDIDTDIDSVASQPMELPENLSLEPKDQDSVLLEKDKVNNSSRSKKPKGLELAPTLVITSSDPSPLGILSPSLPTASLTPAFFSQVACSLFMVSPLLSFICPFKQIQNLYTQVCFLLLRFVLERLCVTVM
Particulars: protein: recombinant; tags: N-terminal GST; dsDNA, one strand shown. An outline of the steps:
as §1

A further assay has as its target T4, ETV2 (Homo sapiens, UniProt O00321 1-342).
T4 sequence: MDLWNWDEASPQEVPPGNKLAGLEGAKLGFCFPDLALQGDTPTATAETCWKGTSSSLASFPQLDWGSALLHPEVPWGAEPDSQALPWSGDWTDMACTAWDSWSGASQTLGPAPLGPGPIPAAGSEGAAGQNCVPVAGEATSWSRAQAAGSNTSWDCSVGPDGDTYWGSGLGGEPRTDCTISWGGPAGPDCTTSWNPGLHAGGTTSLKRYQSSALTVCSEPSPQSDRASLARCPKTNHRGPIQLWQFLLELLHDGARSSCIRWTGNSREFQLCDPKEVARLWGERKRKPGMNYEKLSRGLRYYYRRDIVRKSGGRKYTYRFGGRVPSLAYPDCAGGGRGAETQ
Particulars: protein: recombinant; tags: N-terminal GST; dsDNA, one strand shown. An outline of the steps: as §1

For the next assay, the target named is T5, ELF3 (Homo sapiens, UniProt P78545 1-371).
T5 sequence: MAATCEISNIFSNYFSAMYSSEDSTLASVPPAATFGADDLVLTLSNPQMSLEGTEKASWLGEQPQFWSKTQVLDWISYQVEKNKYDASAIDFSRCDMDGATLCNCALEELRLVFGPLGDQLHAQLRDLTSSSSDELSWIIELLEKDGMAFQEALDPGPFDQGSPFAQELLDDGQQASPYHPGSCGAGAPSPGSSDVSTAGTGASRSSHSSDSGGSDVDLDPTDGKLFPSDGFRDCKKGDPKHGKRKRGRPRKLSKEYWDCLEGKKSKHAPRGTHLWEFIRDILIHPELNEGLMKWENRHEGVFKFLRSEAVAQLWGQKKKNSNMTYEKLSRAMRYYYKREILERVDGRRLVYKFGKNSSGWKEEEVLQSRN
Particulars: protein: recombinant; tags: N-terminal GST; dsDNA, one strand shown. An outline of the steps:
as §1

The target of another assay is CRX (Homo sapiens, UniProt O43186 1-299). The conditions noted are these: protein: recombinant; tags: N-terminal GST; dsDNA, one strand shown. An outline of the steps:
as §1

For a further assay, the target named is ETV1 (Homo sapiens, UniProt P50549 1-477). The conditions noted are these: protein: recombinant; tags: N-terminal GST; dsDNA, one strand shown. An outline of the steps: as §1
Sequence of ETV1 (P50549 whole entry): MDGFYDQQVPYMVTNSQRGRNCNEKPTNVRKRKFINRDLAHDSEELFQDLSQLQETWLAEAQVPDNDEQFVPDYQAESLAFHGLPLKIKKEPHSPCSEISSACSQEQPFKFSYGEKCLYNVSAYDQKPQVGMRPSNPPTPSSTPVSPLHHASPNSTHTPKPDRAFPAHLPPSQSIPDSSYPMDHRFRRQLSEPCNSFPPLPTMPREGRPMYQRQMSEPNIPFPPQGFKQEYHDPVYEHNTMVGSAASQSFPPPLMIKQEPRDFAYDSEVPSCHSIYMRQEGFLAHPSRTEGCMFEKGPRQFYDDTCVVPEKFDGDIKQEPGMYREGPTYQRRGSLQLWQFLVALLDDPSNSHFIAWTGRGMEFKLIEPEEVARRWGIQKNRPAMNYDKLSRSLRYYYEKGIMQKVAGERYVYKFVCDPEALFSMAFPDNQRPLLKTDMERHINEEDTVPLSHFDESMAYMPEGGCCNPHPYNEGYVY
The next assay has as its target T6, ERF (Homo sapiens, UniProt P50548 1-548).
T6 sequence: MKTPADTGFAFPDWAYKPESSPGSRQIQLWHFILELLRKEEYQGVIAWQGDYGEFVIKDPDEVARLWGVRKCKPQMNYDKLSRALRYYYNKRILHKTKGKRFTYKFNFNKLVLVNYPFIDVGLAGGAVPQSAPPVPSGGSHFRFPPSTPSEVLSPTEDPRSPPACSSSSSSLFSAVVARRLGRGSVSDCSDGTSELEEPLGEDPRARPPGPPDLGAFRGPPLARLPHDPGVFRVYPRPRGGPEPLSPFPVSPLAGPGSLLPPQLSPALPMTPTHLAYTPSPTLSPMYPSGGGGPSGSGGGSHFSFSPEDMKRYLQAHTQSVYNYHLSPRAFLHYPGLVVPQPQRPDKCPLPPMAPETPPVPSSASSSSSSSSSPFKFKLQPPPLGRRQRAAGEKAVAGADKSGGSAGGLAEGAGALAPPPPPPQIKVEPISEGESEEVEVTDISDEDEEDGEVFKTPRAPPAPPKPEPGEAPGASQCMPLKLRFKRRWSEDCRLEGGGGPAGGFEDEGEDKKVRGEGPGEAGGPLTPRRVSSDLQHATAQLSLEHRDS
The conditions noted are these: protein: recombinant; tags: N-terminal GST; dsDNA, one strand shown. An outline of the steps: as §1

The next assay concerns the target T7, ETV3L (Homo sapiens, UniProt Q6ZN32 1-361).
T7 sequence: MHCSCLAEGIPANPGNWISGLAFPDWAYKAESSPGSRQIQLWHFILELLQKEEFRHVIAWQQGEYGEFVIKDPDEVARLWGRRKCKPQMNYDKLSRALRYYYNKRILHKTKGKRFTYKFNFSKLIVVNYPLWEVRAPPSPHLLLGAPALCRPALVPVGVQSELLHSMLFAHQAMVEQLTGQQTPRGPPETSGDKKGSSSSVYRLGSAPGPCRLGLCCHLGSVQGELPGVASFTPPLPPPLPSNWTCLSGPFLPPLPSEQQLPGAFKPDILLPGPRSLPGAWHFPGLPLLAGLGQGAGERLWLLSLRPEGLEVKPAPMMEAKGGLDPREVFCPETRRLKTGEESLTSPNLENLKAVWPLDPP
The conditions noted are these: protein: recombinant; tags: N-terminal GST; dsDNA, one strand shown. An outline of the steps: as §1

Another assay has as its target T8, ETS2 (Homo sapiens, UniProt P15036 1-469).
T8 sequence: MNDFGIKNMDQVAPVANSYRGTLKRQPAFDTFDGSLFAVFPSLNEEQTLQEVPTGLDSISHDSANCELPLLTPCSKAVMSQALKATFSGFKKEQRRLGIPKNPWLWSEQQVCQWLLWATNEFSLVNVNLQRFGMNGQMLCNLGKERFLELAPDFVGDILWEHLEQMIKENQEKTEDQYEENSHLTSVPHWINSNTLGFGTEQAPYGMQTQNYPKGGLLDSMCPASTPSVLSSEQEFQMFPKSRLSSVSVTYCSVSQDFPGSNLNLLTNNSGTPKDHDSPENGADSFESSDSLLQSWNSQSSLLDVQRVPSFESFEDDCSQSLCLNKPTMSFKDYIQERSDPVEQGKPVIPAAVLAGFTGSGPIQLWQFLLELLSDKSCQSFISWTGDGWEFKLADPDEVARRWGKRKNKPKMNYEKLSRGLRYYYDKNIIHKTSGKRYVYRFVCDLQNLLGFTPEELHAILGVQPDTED
The conditions noted are these: protein: recombinant; tags: N-terminal GST; dsDNA, one strand shown. An outline of the steps:
as §1

Another assay has as its target T9, SPDEF (Homo sapiens, UniProt O95238 1-335).
T9 sequence: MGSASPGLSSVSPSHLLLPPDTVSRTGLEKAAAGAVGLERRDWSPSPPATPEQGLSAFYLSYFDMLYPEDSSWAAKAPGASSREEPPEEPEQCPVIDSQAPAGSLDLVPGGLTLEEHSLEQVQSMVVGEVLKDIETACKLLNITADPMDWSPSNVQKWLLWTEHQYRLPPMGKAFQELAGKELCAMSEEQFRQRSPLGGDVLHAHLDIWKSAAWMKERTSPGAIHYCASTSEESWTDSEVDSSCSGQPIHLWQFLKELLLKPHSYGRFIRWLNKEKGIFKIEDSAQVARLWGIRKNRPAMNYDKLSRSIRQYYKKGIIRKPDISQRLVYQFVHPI
Particulars: protein: recombinant; tags: N-terminal GST; dsDNA, one strand shown. An outline of the steps: as §1

Another assay concerns the target T10, ETV7 (Homo sapiens, UniProt Q9Y603 1-341).
T10 sequence: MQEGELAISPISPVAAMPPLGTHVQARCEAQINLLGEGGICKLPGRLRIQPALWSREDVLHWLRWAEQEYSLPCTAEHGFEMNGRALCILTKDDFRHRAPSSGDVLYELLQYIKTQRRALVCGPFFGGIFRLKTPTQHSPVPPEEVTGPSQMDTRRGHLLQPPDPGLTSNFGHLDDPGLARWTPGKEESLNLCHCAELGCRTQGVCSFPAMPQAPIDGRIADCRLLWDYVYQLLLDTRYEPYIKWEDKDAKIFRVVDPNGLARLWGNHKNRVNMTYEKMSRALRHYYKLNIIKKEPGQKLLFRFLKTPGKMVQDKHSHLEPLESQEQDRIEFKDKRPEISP
The conditions noted are these: protein: recombinant; tags: N-terminal GST; dsDNA, one strand shown. An outline of the steps: as §1

In a further assay the target is T11, ELF5 (Homo sapiens, UniProt Q9UKW6-2 1-255).
T11 sequence: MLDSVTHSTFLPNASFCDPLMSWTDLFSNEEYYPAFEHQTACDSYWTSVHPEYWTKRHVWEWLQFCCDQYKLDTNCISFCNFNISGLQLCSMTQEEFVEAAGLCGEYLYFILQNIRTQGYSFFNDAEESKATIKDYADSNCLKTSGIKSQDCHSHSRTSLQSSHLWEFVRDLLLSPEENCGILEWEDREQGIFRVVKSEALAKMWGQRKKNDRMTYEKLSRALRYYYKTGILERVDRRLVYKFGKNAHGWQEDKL
The conditions noted are these: protein: recombinant; tags: N-terminal GST; dsDNA, one strand shown. An outline of the steps: as §1

For the next assay, the target named is T12, ETV3 (Homo sapiens, UniProt P41162-2 1-143).
T12 sequence: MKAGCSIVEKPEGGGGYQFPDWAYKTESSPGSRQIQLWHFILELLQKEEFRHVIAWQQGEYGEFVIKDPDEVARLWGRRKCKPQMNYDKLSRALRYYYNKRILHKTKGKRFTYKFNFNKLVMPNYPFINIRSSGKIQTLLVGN
The conditions noted are these: protein: recombinant; tags: N-terminal GST; dsDNA, one strand shown. An outline of the steps:
as §1

In another assay the target is ETV6 (Homo sapiens, UniProt P41212 1-452). Particulars: protein: recombinant; tags: N-terminal GST; dsDNA, one strand shown. An outline of the steps:
as §1

Sequence of CRX (O43186 whole entry): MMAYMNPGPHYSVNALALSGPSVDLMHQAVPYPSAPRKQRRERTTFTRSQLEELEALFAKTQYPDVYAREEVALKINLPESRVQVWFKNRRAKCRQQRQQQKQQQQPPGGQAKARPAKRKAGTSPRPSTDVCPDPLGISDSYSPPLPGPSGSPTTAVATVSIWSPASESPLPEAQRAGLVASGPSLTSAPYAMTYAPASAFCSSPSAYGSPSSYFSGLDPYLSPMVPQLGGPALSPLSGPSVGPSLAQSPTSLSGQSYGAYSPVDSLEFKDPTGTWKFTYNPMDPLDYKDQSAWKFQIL
Sequence of ETV6 (P41212 whole entry): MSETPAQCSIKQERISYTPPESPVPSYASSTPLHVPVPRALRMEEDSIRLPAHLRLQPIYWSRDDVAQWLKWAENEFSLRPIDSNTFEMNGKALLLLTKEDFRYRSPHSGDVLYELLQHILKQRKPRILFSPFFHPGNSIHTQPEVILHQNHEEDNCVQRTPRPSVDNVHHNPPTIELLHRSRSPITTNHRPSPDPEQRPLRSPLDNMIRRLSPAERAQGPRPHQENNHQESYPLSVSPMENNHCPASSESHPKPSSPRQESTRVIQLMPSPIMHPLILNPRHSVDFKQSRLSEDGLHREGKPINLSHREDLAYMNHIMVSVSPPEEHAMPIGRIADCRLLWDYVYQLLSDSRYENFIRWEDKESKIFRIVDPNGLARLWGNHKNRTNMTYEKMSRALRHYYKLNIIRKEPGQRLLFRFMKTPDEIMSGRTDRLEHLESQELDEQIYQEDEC
Sequence of ETV5 (P41161 whole entry): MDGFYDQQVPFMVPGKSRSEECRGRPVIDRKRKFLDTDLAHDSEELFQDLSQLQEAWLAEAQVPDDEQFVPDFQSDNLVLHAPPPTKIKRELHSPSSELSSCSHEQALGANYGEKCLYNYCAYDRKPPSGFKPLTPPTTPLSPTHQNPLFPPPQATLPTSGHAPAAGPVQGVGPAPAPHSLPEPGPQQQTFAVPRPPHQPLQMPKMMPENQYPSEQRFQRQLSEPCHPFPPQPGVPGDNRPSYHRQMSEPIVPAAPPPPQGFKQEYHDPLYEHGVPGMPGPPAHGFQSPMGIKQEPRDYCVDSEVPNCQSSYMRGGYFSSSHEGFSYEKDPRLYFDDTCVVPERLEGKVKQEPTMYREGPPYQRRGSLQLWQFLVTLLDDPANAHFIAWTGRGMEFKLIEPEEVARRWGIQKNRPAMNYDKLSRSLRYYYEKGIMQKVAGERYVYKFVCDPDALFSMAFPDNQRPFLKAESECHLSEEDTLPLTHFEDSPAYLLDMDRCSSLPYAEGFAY
Sequence of HSF1 (Q00613 whole entry): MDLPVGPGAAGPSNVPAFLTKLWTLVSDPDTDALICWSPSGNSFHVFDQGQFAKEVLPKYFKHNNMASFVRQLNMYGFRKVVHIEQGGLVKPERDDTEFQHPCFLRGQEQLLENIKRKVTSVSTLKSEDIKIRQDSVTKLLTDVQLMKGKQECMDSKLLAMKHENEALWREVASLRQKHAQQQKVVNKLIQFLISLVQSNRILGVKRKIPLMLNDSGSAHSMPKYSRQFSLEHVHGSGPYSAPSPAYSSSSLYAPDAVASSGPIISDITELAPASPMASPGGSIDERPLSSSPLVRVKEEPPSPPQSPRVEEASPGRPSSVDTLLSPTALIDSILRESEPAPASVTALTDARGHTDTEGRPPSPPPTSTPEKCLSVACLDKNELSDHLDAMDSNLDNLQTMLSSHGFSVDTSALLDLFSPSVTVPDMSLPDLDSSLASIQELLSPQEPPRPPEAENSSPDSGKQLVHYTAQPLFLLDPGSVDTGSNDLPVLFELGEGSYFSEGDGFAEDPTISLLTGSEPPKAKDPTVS

For the sequence ATGAAC, the binding signal was 1.26 fold enrichment (6-mer frequency, TF over GST control) with FEV; 1.29 fold enrichment (6-mer frequency, TF over GST control) in the assay with ETV5; 1.21 fold enrichment (6-mer frequency, TF over GST control) with HSF1; 1.39 fold enrichment (6-mer frequency, TF over GST control) in the assay with SPIC; 1.36 fold enrichment (6-mer frequency, TF over GST control) in the assay with ELF4; 1.31 fold enrichment (6-mer frequency, TF over GST control) with ELK4. Also, the binding signal with ETV2 was 1.11 fold enrichment (6-mer frequency, TF over GST control); with ELF3 it was 1.38 fold enrichment (6-mer frequency, TF over GST control); in the assay with CRX, 1.13 fold enrichment (6-mer frequency, TF over GST control); in the assay with ETV1 it was 1.38 fold enrichment (6-mer frequency, TF over GST control); in the assay with ERF it was 1.26 fold enrichment (6-mer frequency, TF over GST control); in the assay with ETV3L it was 1.28 fold enrichment (6-mer frequency, TF over GST control). For the same sequence, the binding signal with ETS2 is 1.29 fold enrichment (6-mer frequency, TF over GST control); with SPDEF, 1.18 fold enrichment (6-mer frequency, TF over GST control); with ETV7 it was 1.2 fold enrichment (6-mer frequency, TF over GST control); with ELF5, 1.29 fold enrichment (6-mer frequency, TF over GST control); with ETV3 it was 1.28 fold enrichment (6-mer frequency, TF over GST control); in the assay with ETV6 it was 1.24 fold enrichment (6-mer frequency, TF over GST control).
